According to PubChem BioAssay (NCI):
Compounds without any hit were thinned out: in the full panel of roughly 79,000, 15% have a hit. A number with no mark means an inactive call. Activity calls are given as the source filed them. No stated cut-off is given here; in the data, active means growth inhibition above about 70%; inactive means the rest. Where a SMILES comes first, the peptide text is derived from it. [ ]: non-standard residue; d: D form. The star is where a group is joined. Ac5c = NC1(C(=O)O)CCCC1; Cbz = O=C(OCc1ccccc1)*; Boc = CC(C)(C)OC(=O)*; tBu = CC(C)(C)*

Tests used:
[1] = NCI Yeast Anticancer Drug Screen. Data for the rad50 strain (AID 155);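 further: 0% = growth of vehicle-only cultures of the same strain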; conditions: S. cerevisiae rad50 strain growth inhibition; at 50.0 µM; active compounds read high
Outline: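 Cells are treated with compound, grown, and their growth is then scored against vehicle-only cultures of the same repair-deficient yeast strain.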

[2] = NCI Yeast Anticancer Drug Screen. Data for the mec2-1 strain (AID 157); conditions: S. cerevisiae mec2-1 strain, at 50.0 µM, active compounds read high
Outline: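 Cells of the genetically defined mec2-1 yeast strain are incubated with test compound. Inhibition of growth is calculated against vehicle-treated controls.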

[3] = NCI Yeast Anticancer Drug Screen. Data for the sgs1 mgt1 strain (AID 161);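 further: 0% = growth of cultures given vehicle only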; conditions: S. cerevisiae sgs1 mgt1 strain, at 50.0 µM, active compounds read high
Outline: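 Read-out: growth inhibition vs vehicle controls. Cells: mutant yeast strain deficient in DNA damage repair.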

[4] = NCI Yeast Anticancer Drug Screen. Data for the cln2 rad14 strain (AID 165);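 further: 0% = growth equal to vehicle treated cultures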; conditions: S. cerevisiae cln2 rad14 strain, at 50.0 µM, active compounds read high
Outline: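 The screen exposed genetically defined yeast (cln2 rad14) to test compounds and scored growth inhibition relative to vehicle-treated controls.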

[5] = NCI Yeast Anticancer Drug Screen. Data for the bub3 strain (AID 167); conditions: S. cerevisiae bub3 mutant strain, at 50.0 µM, active compounds read high
Outline: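 Part of a panel of yeast mutants defective in DNA damage repair or cell cycle regulation. Each strain is grown with compound, and inhibition is calculated relative to solvent-treated cultures.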

[6] = NCI Yeast Anticancer Drug Screen. Data for the mlh1 rad18 strain (AID 175); conditions: S. cerevisiae mlh1 rad18 strain growth inhibition; at 50.0 µM; active compounds read high
Outline: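 Compound-treated yeast growth, normalised to vehicle controls. Strain bears defined DNA repair mutations.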

SMILES	growth inhibition [1]	growth inhibition [2]	growth inhibition [3]	growth inhibition [4]	growth inhibition [5]	growth inhibition [6]
O=C1C=C(Nc2ccc(Cl)cc2Cl)c2ccccc2C1=O	30.2%	17.7%	17.2%	29%	27.9%	37.5%
CCOC(=O)Nc1ccc(NC(C)=O)cc1	2.45%	0.65%	1.3%	-62.7%	-23.8%	-22.6%
CC(=O)Nc1ccc(C2CCCC2)cc1Br	-3.05%	-2.15%	0%	-39.8%	-12.2%	-4.45%
Cc1ccc(COC(=O)Nc2ccc(C)c(NC(=O)OCc3ccc(C)cc3)c2)cc1	14.4%	-1.15%	11.7%	-2.9%	-3.8%	30.1%
C=Cc1cccc([N+](=O)[O-])c1	15.8%	-0.15%	6.6%	16.5%	19.6%	-3.7%
COC(=O)c1nc(SC)[nH]c1CC(N)=O	43.5%	22.4%	20.5%	-22.8%	32.7%	-15.2%
COC(=O)Cc1c(C(=O)OC)c(O)cc(O)c1C(=O)OC	5.85%	5.25%	-10.2%	-14.4%	12.3%	-5.85%
COC(=O)c1nc2n[nH]c(N)c2c2c1CCCCCCCCCC2	7.35%	15.6%	-5.65%	-13.6%	1.4%	12.1%
O=[N+]([O-])c1ccc(-c2cc3ccccn3c2)cc1	-5.1%	-46.2%	-9.7%	-11.8%	11.8%	-18.1%
COC(=O)c1cc2c(cc1CC(Cc1ccc3c(c1)CCCC3)C(=O)OC)CCCC2 (stereo not drawn)	-2.1%	1.35%	-15.2%	2.35%	-2.25%	-5.15%
O=c1n(-c2ccccc2)c(=O)n2n1C1C=CC2C23C=CC12CCCC3 (stereo not drawn)	13.8%	7.85%	9.05%	12%	26.2%	22.8%
COc1cc(C2c3cc4c(cc3OC(NC3CCCCC3)C2C)OCO4)cc(OC)c1OC (stereo not drawn)	-0.35%	-9.4%	-2.4%	27.8%	24.6%	-20.9%
COC(=O)[C@H]1C=C[C@@H](C)n2c(=O)c3cc4ccccc4cc3c(=O)n21	-21.2%	-1.55%	-18.9%	-7.95%	-24%	-18.2%
CCOC(=O)/C(Cc1nc2ccccc2[nH]c1=O)=N\O	-0.5%	9.95%	5.65%	50.4%	-4.45%	7.7%
CC(=O)NNC(=S)/N=C/C(C(=O)Nc1ccc([N+](=O)[O-])cc1)=C(\C)O	-19.8%	4.4%	-21.9%	15.8%	6.5%	-4%
O=C(NNC(=S)S)c1ccncc1	7.5%	2.4%	-1.2%	-8.95%	11.7%	21.9%
CCOC(=O)CNC1C(NC(C)=O)C(OC)OC2COC(c3ccccc3)OC21 (stereo not drawn)	-7.7%	6.6%	6.7%	-12.3%	-0.75%	-2.4%
Cc1ccc(CCC=O)cc1	30.6%	-4.1%	17.4%	-37.9%	-8.5%	29.4%
Cc1ccc(N=NNc2ccccc2)cc1	-7.7%	-8.05%	-7.65%	-13.9%	-11.3%	-7.6%

SMILES	growth inhibition [1]	growth inhibition [2]	growth inhibition [3]	growth inhibition [4]	growth inhibition [5]	growth inhibition [6]
Cc1cc(=O)[nH]c(NN)n1	1%	-1.85%	-1.85%	23.1%	21.9%	2.15%
CCC[C@@H]1CCCC[C@H]1C	0.55%	-1.95%	-5.3%	-2.2%	-14.2%	0.5%
O=[N+]([O-])c1ccc(Cl)c(C=NC23CC4CC(CC(C4)C2)C3)c1	-13.6%	-24.8%	-29%	-9.3%	-22.9%	-8.9%
Cc1c(F)c(Br)c([N+](=O)[O-])c(C)c1[N+](=O)[O-]	-7.15%	5.45%	-8.8%	-4.15%	-1.2%	-17.9%
NC(=O)c1cc2ccccc2c2ccccc12	0.65%	-23.8%	-15.6%	-33.3%	-1%	-3.85%
COC(=O)C1CCCC(=O)C1C(=O)OC (stereo not drawn)	1.35%	0.3%	-3.45%	-36.2%	-23%	2.05%
CC(=O)NC1C(O)OC(COCc2ccccc2)C(OCc2ccccc2)C1OCc1ccccc1 (stereo not drawn)	6.9%	-1.8%	-10.4%	7.25%	-5.35%	-15.1%
CC/C=N/Nc1cn[nH]c(=O)c1Cl	-1.3%	0.1%	9.85%	4.85%	-7.75%	-14.9%
NC(=O)NC(=O)OCCOC(=O)NC(N)=O	-28.4%	-11.7%	-13.3%	-16.7%	-8.85%	-13.2%
COC(=O)C12c3ccccc3C3C(c4ccccc41)C32 (stereo not drawn)	11.9%	13.5%	22.8%	17.6%	2.2%	20.6%
COc1cc(CCC(=O)NS(=O)(=O)c2ccccc2)cc(OC)c1OC	4.2%	1.9%	-6.75%	-2.85%	-3.85%	10.2%
CCN(CC)CCC(CN(C)C)C(C)O (stereo not drawn)	-4.05%	4.05%	13.1%	-17.4%	-1.4%	8.75%
CC(C)(C)OC(=O)N(CCCCN(CCCNC(=O)C(F)(F)F)C(=O)OC(C)(C)C)CCCNC(=O)C(F)(F)F	-14.9%	4.75%	-14.3%	3.15%	4.6%	-32%
COC(=O)C1(NC(=O)C(Cc2ccccc2)NC(=O)C(NC(=O)C(CCCCNC(=O)OC(C)(C)C)NC(=O)C(Cc2c[nH]c3ccccc23)NC(=O)C(Cc2ccccc2)NC(=O)OCc2ccccc2)C(C)OC(C)(C)C)CCCC1 (stereo not drawn) (Cbz-FWK(Boc)T(tBu)F[Ac5c]-OMe; configuration not given here)	-11.9%	-1.85%	-26.6%	6.9%	-11.4%	-12.7%
CC(=O)Oc1ccc(C2c3cc(OC(C)=O)c(OC(C)=O)cc3CC3C(=O)OCC32)cc1OC(C)=O (stereo not drawn)	2.45%	-4.85%	2.6%	-36.3%	12.3%	1.1%
Oc1ccccc1C=Nc1ccc(Cl)cn1	17.2%	15.2%	16.2%	21.6%	18.9%	20.8%
CCCCN(CCCC)CC(O)c1c2cccc(Cl)c2cc2c(Cl)cccc12 (stereo not drawn)	98.9% (active)	99.5% (active)	78.6% (active)	93.3% (active)	98.8% (active)	99.1% (active)
CC12CCC3c4ccc(O)cc4C(=O)CC3C1CCC2O (stereo not drawn)	-16.1%	7.6%	5.8%	-29.8%	-11.2%	-17.6%
CC(=O)OC(Cn1cncn1)(Cn1cncn1)c1ccc(Cl)cc1Cl	43.6%	32.5%	58.3%	46.8%	39.8%	56.7%
